Compound activity as filed in PubChem BioAssay.
NSD2 inh = inhibitors of human histone methyltransferase NSD2; inhibition, % at 12.5 µM; AID 743445; NSD2 peptide methylation, AlphaScreen, 120 min; O96028; 310,000 tested, 0.54% active; in the data active = inhibition above about 50%
Target sequence (O96028 whole entry, looked up): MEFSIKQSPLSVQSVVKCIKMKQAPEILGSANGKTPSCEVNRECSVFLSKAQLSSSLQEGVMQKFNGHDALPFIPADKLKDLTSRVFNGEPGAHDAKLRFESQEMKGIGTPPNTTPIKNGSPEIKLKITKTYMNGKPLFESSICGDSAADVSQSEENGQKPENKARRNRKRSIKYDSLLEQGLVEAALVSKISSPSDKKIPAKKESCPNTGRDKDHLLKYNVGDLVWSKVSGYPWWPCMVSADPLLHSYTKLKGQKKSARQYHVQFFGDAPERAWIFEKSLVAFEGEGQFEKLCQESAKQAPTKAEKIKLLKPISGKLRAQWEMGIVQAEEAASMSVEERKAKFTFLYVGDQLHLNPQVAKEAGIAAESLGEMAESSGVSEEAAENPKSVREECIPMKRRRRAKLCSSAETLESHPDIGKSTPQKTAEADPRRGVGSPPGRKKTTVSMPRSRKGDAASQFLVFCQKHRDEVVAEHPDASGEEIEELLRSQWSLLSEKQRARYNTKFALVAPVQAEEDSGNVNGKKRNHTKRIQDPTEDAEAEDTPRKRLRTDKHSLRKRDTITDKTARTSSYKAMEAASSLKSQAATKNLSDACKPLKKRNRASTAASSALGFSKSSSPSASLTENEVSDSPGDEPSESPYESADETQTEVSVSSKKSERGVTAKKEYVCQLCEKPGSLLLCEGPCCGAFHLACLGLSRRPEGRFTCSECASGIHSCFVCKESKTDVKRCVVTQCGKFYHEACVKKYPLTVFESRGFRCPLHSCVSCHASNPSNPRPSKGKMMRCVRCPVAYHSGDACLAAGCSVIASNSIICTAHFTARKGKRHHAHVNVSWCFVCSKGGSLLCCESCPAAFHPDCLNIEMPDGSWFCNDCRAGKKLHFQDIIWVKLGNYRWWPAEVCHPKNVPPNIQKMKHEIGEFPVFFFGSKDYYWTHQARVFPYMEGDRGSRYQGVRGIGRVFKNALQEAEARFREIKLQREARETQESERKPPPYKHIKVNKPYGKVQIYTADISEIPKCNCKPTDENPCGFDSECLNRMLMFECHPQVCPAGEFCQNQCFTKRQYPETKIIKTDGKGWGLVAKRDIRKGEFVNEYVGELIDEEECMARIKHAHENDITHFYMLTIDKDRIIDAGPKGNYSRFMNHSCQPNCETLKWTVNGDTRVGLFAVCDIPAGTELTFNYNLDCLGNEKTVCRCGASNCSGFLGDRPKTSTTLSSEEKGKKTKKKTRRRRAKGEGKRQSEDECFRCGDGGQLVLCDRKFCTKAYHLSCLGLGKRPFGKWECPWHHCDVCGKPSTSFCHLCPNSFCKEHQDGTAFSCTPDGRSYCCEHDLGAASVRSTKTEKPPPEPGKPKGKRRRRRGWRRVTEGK
Casp6 inh = inhibitors of human caspase-6; P55212; purified caspase-6, Z-VEID-R110 cleavage fluorescence; inhibition, % at 12.5 µM; 350,000 tested, 0.53% active;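 active = mean inhibition across replicates at least about 35%, with every replicate also reaching that limit, limit read from the data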;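 also: 0% = median of neutral control wells and 100% = no fluorescence left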
RAD54 branch = blocks human RAD54 Holliday junction branch migration; Q92698; FAM/BHQ fluorescence; inhibition, % at 10.4 µM; 360,000 tested, 0.14% active;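 active = mean normalized replicate activity at least 40 and at least half of replicates scoring 40 or more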;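 also: 0% = median of neutral control wells and 100% = median of positive control wells; inhibitors cause a drop in the FAM fluorescence signal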
RAD52 inh = blocks human RAD52 DNA annealing. 360,000 tested, 0.46% active. recombinant RAD52 DNA annealing, FRET fluorescence. P43351. AID 651710. inhibition, % at 18.7 µM;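 active = every replicate showing at least 50% inhibition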
Glyco luc inh = N-linked glycosylation inhibition; D54 ERlucT glycosylation luciferase reporter, 24 h; percent of 100 nM tunicamycin response; reporter increase, % at 12.5 µM; 360,000 tested, 0.23% active; AID 588692;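 active = mean luciferase reporter signal, scaled so untreated is 0 and the glycosylation-blocking control 100, at or above a set limit in every replicate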;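 also: luciferase carries N-glycosylation sites so blocking glycosylation raises the light; 0% = median of neutral control wells and 100% = median of 100 nM tunicamycin wells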
DNA binder FP = binds DNA, flagging false RAD52 inhibitor hits; AC50, µM; shares compounds with RAD52 inh; 1,000 tested, 8% active; Salmon sperm DNA/acridine orange FP displacement, DNA binding;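 active = fitted half-maximal concentration for signal loss at or below twice the highest dose tested, in every separate run, actives reach about 64 µM in these data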
Active calls of the source: *; i = inactive; ? = inconclusive; nt = no result given. An excerpt weighted towards active compounds, which were near 1.2% of everything screened.

SMILES	NSD2 inh	Casp6 inh	RAD54 branch	RAD52 inh	Glyco luc inh	DNA binder FP
COc1cccc(C(c2nnnn2CCc2ccccc2)N2CCN(c3ccccc3)CC2)c1OC (stereo not given)	-1	nt	6	nt	-9	nt
CS(=O)(=O)N1[C@@H]2c3ccc(-c4ccccc4)c(=O)n3C[C@@H]2[C@@H](CO)[C@@H]1C(=O)NC1CCC1	nt	-1	3	-7	nt	nt
COc1cccc2c3cccc(OC)c3c3[nH]cnc3c12	7	-15	nt	86*	?	i
O=C(Nc1nnc(SCc2ccc(F)cc2)s1)c1cccnc1Cl	20	4	-3	-37	4	nt
COc1cc2nc(N(CCCN(C)C)C(=O)c3ccc(S(=O)(=O)N4CCc5ccccc54)cc3)sc2cc1OC	4	-79	15	70*	-4	i
O=C(c1ccc(Br)c([N+](=O)[O-])c1)N1CCN(Cc2ccccc2)CC1	2	15	1	8	-3	nt
COc1ccc(NC(=O)NC2CCCCCCC2)c(OC)c1	0	nt	-2	nt	2	nt
COc1ccc2nc3cc(Cl)ccc3c(Nc3ccc(O)c(CN4CCN(C)CC4)c3)c2c1	-2	-3	nt	104*	-9	6.1µM*
COc1ccccc1N1CCN(C(=O)C2CCN(S(=O)(=O)c3ccc(F)cc3)CC2)CC1	1	nt	-14	nt	-2	nt
O=C(NCCc1ccc(Cl)cc1)C1CCC(CNc2nc(=S)[nH]c3ccccc23)CC1 (stereo not given)	-3	3	5	1	2	nt
Cc1cccc2c1Sc1ccc(Cl)cc1CC2N1CCNCC1 (stereo not given)	24	nt	nt	nt	nt	nt
Cc1cccc2sc(N(CCCN(C)C)C(=O)COc3ccc(Cl)cc3)nc12	0	-5	nt	50*	-3	i
Cc1cccc(/C=C/C(=O)c2ccc(NC3=NCCCS3)cc2)c1	4	-3	nt	54*	4	i
C[C@@H]1CN([C@H](C)CO)C(=O)c2cc(C#Cc3cccnc3)cnc2O[C@H]1CN(C)C(=O)CN(C)C	nt	nt	6	8	nt	nt
CC(C)c1ccc(NC(=O)C(c2ccccc2)N2CC(=O)Nc3ccccc32)cc1 (stereo not given)	nt	1	7	62*	-2	i
COc1ccc(N=C2S/C(=C\c3ccc(N4CCOCC4)o3)C(=O)N2CCc2c[nH]c3ccccc23)cc1	nt	nt	-1	nt	-4	nt
Cc1cc(=O)[nH]c(N/N=C/c2c(C)nn(-c3ccccc3)c2Cl)n1	8	0	nt	-12	-3	nt
CCOC(=O)c1c(C)n(-c2ccc(C)cc2)c2ccc(OCC(O)CN3CCN(C)CC3)cc12 (stereo not given)	14	-69	nt	97*	-4	i
Cc1c(NS(=O)(=O)c2cc(C(=O)NCc3cccc(Cl)c3)ccc2Cl)c(=O)n(-c2ccccc2)n1C	2	1	0	-8	-1	nt
CN(C)CCCNC(=S)N(CCN(C)C)Cc1cc2cc3c(cc2[nH]c1=O)OCCO3	17	-97	29	84*	-1	i
O=C(O)COc1ccccc1/C=N/NC(=O)CSc1nnc(SCc2ccc(Cl)cc2)s1	3	23	nt	-17	1	nt
CN1C(=O)c2cc(NC(=O)c3cccc(F)c3)ccc2OC[C@@H]2O[C@@H](CC(=O)NCC3CC3)CC[C@@H]21	nt	4	nt	3	nt	nt
CN(C1CCCCC1)S(=O)(=O)c1ccc(C(=O)Nc2sc3c(c2C(N)=O)CC(C)(C)NC3(C)C)cc1	-3	-12	4	78*	-3	i
COCCN1CCn2c(nc3cc(Nc4nnc(C)c5ccccc45)ccc32)C1	6	-17	nt	72*	0	i
CN1CCN(c2cc3c(c4c2[nH]c2ccccc24)C(=O)CC(C)(C)C3)CC1	nt	-4	22	67*	2	i
SMILES	NSD2 inh	Casp6 inh	RAD54 branch	RAD52 inh	Glyco luc inh	DNA binder FP
CCN(CC)CCN(Cc1cc2cc3c(cc2[nH]c1=O)OCCO3)C(=S)NCCCN(C)C	9	-58	1	54*	2	i
COc1ccc(/C=N/Nc2cc(C)nc3c(C)cccc23)cc1	0	-12	61*	80*	5	?
CCCCCCCCCC[n+]1cccc2c3ccccc3ccc21	9	31	nt	72*	19	i
Cc1noc(C)c1S(=O)(=O)Nc1ccc2c(c1)CC(=O)N([C@@H](C)CO)C[C@@H](C)[C@H](CN(C)C(=O)Nc1ccccc1)O2	nt	-1	nt	3	nt	nt
CNc1ncnc(Sc2nc(N)nc3nc[nH]c23)c1[N+](=O)[O-]	2	nt	nt	5	18	nt
COc1cccc2sc(N(CCCN(C)C)C(=O)c3sc4ccccc4c3Cl)nc12	7	2	33	58*	-2	i
CC1=Nc2cc(C(=O)NCCCN3CCN(C)CC3)ccc2Sc2ccc(C)cc21	14	-61	9	77*	-1	i
Oc1c(CN2CCOCC2)cc(CN2CCOCC2)c(O)c1O	12	-6	1	61*	0	i
C[C@@H]1CN([C@@H](C)CO)C(=O)c2cc(NC(=O)Nc3ccccc3)ccc2O[C@@H](C)CCCCO[C@@H]1CN(C)S(=O)(=O)c1ccc(F)cc1	nt	nt	-8	nt	nt	nt
NCc1ccc(OCCCN2CCC(C(O)(C3=CCCC3)c3ccccc3)CC2)cc1 (stereo not given)	nt	-4	nt	67*	nt	i
COc1cccc(S(=O)(=O)NCC(=O)N2CCCCCC2)c1	-1	1	-1	108*	1	i
CCCNC(=O)[C@@H]1[C@@H](CO)[C@@H]2Cn3c(ccc(-c4ccccc4)c3=O)[C@@H]2N1C(=O)C1CCC1	nt	0	7	11	nt	nt
O=C(NCCNC(=O)c1ccccc1)c1ccccc1	nt	-67	19	53*	0	i
Cc1cccc2c1-c1sc(C(=O)NCCCN3CCC(C)CC3)cc1CO2	-26	-50	34	61*	-4	i
C[C@@H]1CN([C@H](C)CO)C(=O)Cc2cc(NC(=O)Cc3ccccc3)ccc2O[C@H]1CN(C)C(=O)Nc1ccccc1	nt	1	0	9	nt	nt
COc1ccccc1CN1C[C@@H]2N[C@H](C1)C2c1ccc(-c2ccc(C#N)cc2)cc1 (stereo not given in full)	nt	-4	nt	43	nt	nt
CCCN1CCN(CCCNC(=O)C2CCN(c3nnc(-n4c(C)ccc4C)s3)CC2)CC1	6	-154	-14	58*	5	i
Cc1ccc2c(c1C)NC(C(=O)O)C1CC=CC21 (stereo not given)	nt	29	-7	-72	1	nt
COc1ccc(NC(=O)Nc2ccc3c(c2)CC(=O)N([C@H](C)CO)C[C@H](C)[C@H](CN(C)S(=O)(=O)c2c(C)noc2C)O3)cc1	nt	-1	4	28	nt	nt
CC1(C)CC(N=c2cc(-c3ccccc3)oc3ccc(Cl)cc23)CC(C)(C)N1	15	-9	nt	101*	?	17µM*
Cc1ccc(C(=O)N/C(=C\c2ccc(-c3ccc(Cl)cc3)o2)C(=O)NCCCN(C)C)cc1	1	-10	nt	52*	-3	i
CN(C)CCCN(C(=O)c1nc2ccccc2s1)c1nc2ccc(F)cc2s1	nt	-2	2	84*	1	i
